# Bioassay records: PubChem BioAssay, National Center for Advancing Translational Sciences (NCATS)
# Shiga inhibitor – Shiga toxin inhibition; 290,000 tested, 9.2% active; inhibition, % at 38.7 µM; Vero cells, Shiga toxin protein synthesis inhibition reporter; in the data active = inhibition mostly above about 28%, no sharp cut-off; inactive = mostly below about 43%
# CHX counter – counter-screen for Shiga toxin inhibitors: cycloheximide protein synthesis inhibition; cell reporter, cycloheximide protein synthesis inhibition counterscreen; max response, %; 300,000 tested, 12% active; AID 2314; in the data active = max response mostly above about 13%, no sharp cut-off; inactive = mostly below about 14%; note: read at 38.3 µM for the half of the compounds with a filed dose
# LmPK inh – inhibitors of Leishmania mexicana pyruvate kinase | AID 1721 | 290,000 tested, 0.37% active | Potency, µM (series often up to 57.5 µM), hits mostly inhibitors | Q27686 | purified LmPK, Kinase-Glo ATP luminescence, 1 h
# Target sequence (Q27686 whole entry, looked up): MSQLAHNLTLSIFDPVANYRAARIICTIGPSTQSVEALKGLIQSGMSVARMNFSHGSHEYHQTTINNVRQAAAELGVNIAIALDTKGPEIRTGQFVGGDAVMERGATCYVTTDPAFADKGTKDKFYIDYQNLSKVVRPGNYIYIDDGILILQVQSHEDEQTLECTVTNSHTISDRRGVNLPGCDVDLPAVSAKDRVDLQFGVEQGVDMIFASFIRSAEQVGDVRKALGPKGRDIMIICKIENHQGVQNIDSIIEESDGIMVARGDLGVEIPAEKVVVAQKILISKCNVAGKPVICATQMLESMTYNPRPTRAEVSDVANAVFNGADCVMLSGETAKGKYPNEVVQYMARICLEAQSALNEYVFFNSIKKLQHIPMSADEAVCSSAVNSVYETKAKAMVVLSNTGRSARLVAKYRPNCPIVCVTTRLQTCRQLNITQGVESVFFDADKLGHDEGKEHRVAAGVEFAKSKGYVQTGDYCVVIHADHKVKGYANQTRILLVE
#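 ATP generated from ADP (0.1 mM) and PEP (0.5 mM) by 0.1 nM LmPK over 1 h at room temperature (pH 7.2 imidazole buffer) was detected by coupled luciferase luminescence. Values were normalized to uninhibited and no-enzyme wells.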
# Pf growth 96h – inhibits malaria parasite growth, 96 h. 320,000 tested, 6.9% active. Potency, µM (series often up to 28.7 µM), actives largely listed as inhibitors. P. falciparum luciferase reporter growth, 96 h
#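 Infected RBCs, 2% Hct / 0.05% parasitemia final; luciferase-reporter P. falciparum; cpd 96 h, 37 C, 5% CO2; luciferase detection reagent; luminescence.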
# Pf growth 48h – P. falciparum growth inhibition at 48 hours (one generation). P. falciparum luciferase growth in erythrocytes, 48 h. AID 504832. Potency, µM (titrated, usually from 28.7 µM), hits mostly inhibitors. 310,000 tested, 5.9% active
#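 Luciferase-expressing P. falciparum in infected erythrocytes (2% hematocrit, 0.1% parasitemia final) in RPMI 1640/0.5% Albumax were exposed to compound for 48 hours at 37 C, 5% CO2; growth read as luminescence.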
# A number is an active result; . = inactive; ? = inconclusive; / = no result given; [ ] = remark or other dose. Rows were chosen to be rich in hits. Some 22% of all compounds tested hit in one or more screens of this group. Unless noted, calls come from the whole dose curve; as a rule, active = well fitted inhibition curve with a large enough effect; inconclusive = small, poorly fitted or top-dose-only effect, or another doubt; inactive = no such curve, though single readings can be large or run the other way.
SMILES,Shiga inhibitor,CHX counter,LmPK inh,Pf growth 96h,Pf growth 48h
c1ccc(Oc2cc(-c3ccccc3)nc(-c3ccccc3)n2)cc1,.,.,.,?,.
Cc1ccc(S(=O)(=O)NC(=O)c2cc(C)n(-c3ccc(N(C)C)cc3)c2C)cc1,51,19,.,3.7µM,?
Cc1ccc(NC(=S)N2CCN(S(=O)(=O)c3ccc(F)cc3)CC2)cc1,.,.,.,?,?
CCOCC(=O)Nc1cccc(Br)c1,.,.,.,.,.
Cn1c(NC(=S)Nc2ccccc2)nc2ccccc21,64.8,47.2,.,?,?
O=C(CN1CCCCC1)Nc1ccc(Br)cc1[N+](=O)[O-],.,.,.,.,.
Cc1[nH]n2c(=O)cc(Cc3ccccc3)nc2c1C#N,.,.,.,10µM,.
CCOC(=O)C(=O)Nc1ccc2c(c1)OCO2,.,.,.,.,.
O=C(COc1ccc2c(c1)OCO2)Nc1cccc(F)c1,100.9,34.6,.,.,.
Cc1ccc2[nH]c(=O)c(CN(C(=O)c3cccs3)c3ccccc3)cc2c1,.,.,.,?,.
COc1cccc(C2=NO[C@@H]3C(=O)N(Cc4ccccc4)C(=O)[C@H]23)c1OC,.,.,.,.,.
CCOC(=O)C1(c2ccccc2)CCN(CCC(=O)Nc2ccc(C(=O)OC)cc2)CC1,/,/,/,9.3µM,5.2µM
Cc1ccc(C(=O)Oc2ccc(Cl)c3cccnc23)cc1[N+](=O)[O-],.,.,.,?,13µM
COc1ccc(C2CN=NC2C(=O)c2ccccc2)cc1 (stereo not drawn),26,21,.,9.3µM,15µM
COC(=O)N/N=C\c1c(C)nn(-c2ccccc2)c1Cl,58.0,23.2,.,.,.
O=C1CCCc2nc(N3CCN(c4ccccc4)CC3)ncc21,.,.,.,.,.
O=c1ccccn1CCOc1ccccc1Cl,44.7,19.1,.,.,.
Cc1[nH]c2ccccc2c1C(=O)CSc1nc2ccccc2c(=O)n1CCCN1CCOCC1,.,.,.,/,?
CC(=O)N1c2ccc(S(=O)(=O)N3CCC(C(=O)N4CCN(c5ccccc5F)CC4)CC3)cc2CC1C (stereo not drawn),.,.,.,?,?
Clc1ccc(OCCCn2ccnc2)c(Br)c1,.,.,.,.,?
O=C(CCNC(=O)c1ccco1)Nc1ccccc1OC(F)F,.,.,.,.,.
Cc1ccc(S(=O)(=O)NCc2ccc(C(=O)N3CCN(c4ccc([N+](=O)[O-])cc4)CC3)cc2)cc1,.,.,.,.,?
COC(=O)c1[nH]c2ccc(C)cc2c1NC(=O)CN1CCCc2ccccc21,.,.,.,2.33µM,4.15µM
CCSc1nnc(NC(=O)c2ccco2)s1,27.1,22.7,.,.,.
CCOCCCNC(=S)Nc1ccc2nc(N3CCOCC3)cc(C)c2c1,.,.,.,15µM,.
SMILES,Shiga inhibitor,CHX counter,LmPK inh,Pf growth 96h,Pf growth 48h
CC1=C([N+](=O)[O-])C(c2cccc(Br)c2)C2=C(N1)c1ccccc1C2=O (stereo not drawn),.,.,.,/,4.65µM
O=C1OC(c2ccccc2)=N/C1=C\C=C\c1ccco1,.,.,.,.,.
CC(=O)Nc1ccc(NC(=O)C(C)OC(=O)C2(c3ccccc3F)CCCC2)cc1 (stereo not drawn),/,/,/,11.7µM,8.28µM
CCCC(=O)NC(c1ccc(Cl)cc1)c1ccc2cccnc2c1O (stereo not drawn),.,.,.,.,?
FC(F)(F)C(F)(F)C(F)(F)C(F)(F)C(F)(F)F,/,/,/,?,.
COC(=O)C(O)(c1ccc(N(C)C(=O)c2ccc(Cl)c(Cl)c2)cc1)C(F)(F)F (stereo not drawn),.,.,.,.,.
O=C(NCc1cccc(OC(F)(F)F)c1)C1CCC(=O)N(Cc2cccc(F)c2)C1 (stereo not drawn),.,.,.,?,.
CC(NC(=O)c1cccs1)C1CCCO1 (stereo not drawn),.,.,.,?,.
CC(=O)c1ccc(S(=O)(=O)NCC(=O)N2CCN(C/C=C/c3ccccc3)CC2)cc1,/,/,/,11.7µM,11.7µM
NC(=O)COC(=O)CC1CC2CCC1C2 (stereo not drawn),.,.,.,.[5.75 µM],.
C=CCSc1nnc(-c2cccnc2)o1,22,15,.,.,.
CCCCCCCCCCCCCCCCCCCCCC(=O)Nc1ccn([C@@H]2O[C@H](CO)[C@@H](O)[C@@H]2O)c(=O)n1,/,/,/,.,.
COc1ccc(Cc2nnc(NC(=O)c3ccccc3F)s2)cc1OC,.,.,.,?,.
Cc1cccc(N(Cc2cc3cc(C)ccc3[nH]c2=O)C(=O)c2cccs2)c1,.,.,.,7.38µM,13.1µM
C=CCN(Cc1ccc(Cl)s1)C(=O)c1cc(S(=O)(=O)N2CCOCC2)ccc1F,/,/,/,?,13.1µM
Cc1cc(C)c2cc(CN(Cc3ccco3)C(=S)NCC3CCCO3)c(=O)[nH]c2c1 (stereo not drawn),.,.,.,?,2.1µM
COc1ccc(C(=O)CN2CCOCC2)cc1F,.,.,.,0.66µM,.
Cc1cccc(C[C@H](C(=O)O)N2C(=O)c3ccc(C(=O)O)cc3C2=O)c1,.,.,/,.,.
Cc1ccc(C(=O)N(CC(=O)NC2CCCC2)c2ccc3c(c2)OCCO3)s1,.,.,.,13µM,.
COc1ccc(/C=N/N2C(=O)c3ccccc3C2=O)cc1,33,.,.,.,.
O=c1c2ccccc2nc(CNc2ccccc2)n1-c1ccccc1,.,.,.,7.4µM,?
c1ccc(-n2nnnc2-c2cnc(-c3ccncc3)nc2-c2cccs2)cc1,.,.,.,?,10µM
Cc1ccc(S(=O)(=O)C2(C(=O)N3CCN(C4CCCCC4)CC3)CC2)cc1,.,.,.,.,.
CCCCN(CCCC)c1ncnc2nc[nH]c12,.,.,.,.,.
Cc1c(C)c2c(OCC(=O)Nc3ccc(CCO)cc3)cc3c(c2oc1=O)CCC(C)(C)O3,.,.,.,13µM,8.3µM
SMILES,Shiga inhibitor,CHX counter,LmPK inh,Pf growth 96h,Pf growth 48h
Cc1ccc(-c2c(C)n([O-])c3c([n+]2=O)CCCC3)o1,.,.,.,.,.
CCOc1ccc(-c2cc(CCCC(=O)NCc3cccnc3)no2)cc1,65,51,.,.,.
Cc1[nH]n(-c2ccccc2)c(=O)c1N=Nc1cccc(C(=O)O)c1,/,42,.,.,.
CCOC(=O)c1ccc(S(=O)(=O)N2CCN(C3CC(=O)N(c4ccccc4C(F)(F)F)C3=O)CC2)cc1 (stereo not drawn),/,/,/,12µM,13µM
CCC(=O)NC(=S)Nc1ccc(-c2nc3ccccc3s2)cc1,68.9,49.2,.,.,.
CCOC(=O)c1cnn(-c2cc(Oc3ccccc3)ncn2)c1N,.,.,.,.,.
COc1ccc(N2CCN(C(=S)Nc3ccccc3OC)CC2)cc1,/,.,.,.,.
